For assay [1], the target named is Ribosomal protein S6 kinase alpha-6 (Homo sapiens) (UniProt Q9UK32). As to conditions: at 1 µM.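 Further: each value is a mean inhibition of RSK4 from a GSK PKIS panel screen.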
Assay [2] concerns the target T1, Serine/threonine-protein kinase Sgk1 (Homo sapiens) (UniProt O00141).
T1 sequence (whole entry): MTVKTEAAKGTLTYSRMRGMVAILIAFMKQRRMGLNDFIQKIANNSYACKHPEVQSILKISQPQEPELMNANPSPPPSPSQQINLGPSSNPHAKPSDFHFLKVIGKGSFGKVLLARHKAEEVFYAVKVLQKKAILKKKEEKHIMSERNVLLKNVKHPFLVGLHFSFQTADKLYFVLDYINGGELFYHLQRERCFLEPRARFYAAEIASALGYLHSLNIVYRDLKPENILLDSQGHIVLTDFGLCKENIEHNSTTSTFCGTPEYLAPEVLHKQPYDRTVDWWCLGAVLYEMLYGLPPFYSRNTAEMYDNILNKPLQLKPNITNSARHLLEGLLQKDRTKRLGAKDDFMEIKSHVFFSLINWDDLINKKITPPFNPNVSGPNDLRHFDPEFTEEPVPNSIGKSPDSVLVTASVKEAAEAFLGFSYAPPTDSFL
The conditions noted are these: at 0.1 µM.

The target in assay [3] is T1, Serine/threonine-protein kinase Sgk1 (Homo sapiens). The conditions noted are these: at 1 µM.
Assay [4] has as its target T2, Serine/threonine-protein kinase Sgk2 (Homo sapiens) (UniProt Q9HBY8).
T2 sequence (whole entry): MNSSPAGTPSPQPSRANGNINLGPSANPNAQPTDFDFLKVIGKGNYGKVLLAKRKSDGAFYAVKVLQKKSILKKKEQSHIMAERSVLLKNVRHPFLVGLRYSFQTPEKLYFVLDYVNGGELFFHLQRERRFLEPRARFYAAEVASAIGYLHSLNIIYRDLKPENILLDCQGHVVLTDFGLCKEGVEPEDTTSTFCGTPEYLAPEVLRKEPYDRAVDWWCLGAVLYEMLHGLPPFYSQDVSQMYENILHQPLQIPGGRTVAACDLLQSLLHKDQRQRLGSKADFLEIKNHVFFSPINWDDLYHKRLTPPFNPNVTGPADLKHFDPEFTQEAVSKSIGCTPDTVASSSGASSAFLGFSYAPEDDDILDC
The conditions noted are these: at 0.1 µM.

For assay [5], the target named is T2, Serine/threonine-protein kinase Sgk2 (Homo sapiens). As to conditions: at 1 µM.
The target in assay [6] is T3, Serine/threonine-protein kinase Sgk3 (Homo sapiens) (UniProt Q96BR1).
T3 sequence (whole entry): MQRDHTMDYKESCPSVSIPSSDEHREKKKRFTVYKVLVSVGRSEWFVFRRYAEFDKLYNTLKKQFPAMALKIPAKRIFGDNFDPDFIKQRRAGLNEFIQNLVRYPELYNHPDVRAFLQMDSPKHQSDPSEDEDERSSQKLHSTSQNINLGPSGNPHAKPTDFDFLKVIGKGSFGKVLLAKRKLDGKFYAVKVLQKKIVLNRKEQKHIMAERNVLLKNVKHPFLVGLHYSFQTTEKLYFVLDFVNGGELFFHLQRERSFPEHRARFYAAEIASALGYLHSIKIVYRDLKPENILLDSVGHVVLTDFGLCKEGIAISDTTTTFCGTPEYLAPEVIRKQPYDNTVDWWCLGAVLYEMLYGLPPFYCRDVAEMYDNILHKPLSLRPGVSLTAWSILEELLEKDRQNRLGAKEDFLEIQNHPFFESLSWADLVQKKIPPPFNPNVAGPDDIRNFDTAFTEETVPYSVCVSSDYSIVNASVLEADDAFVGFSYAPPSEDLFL
The conditions noted are these: at 0.1 µM.

For assay [7], the target named is T3, Serine/threonine-protein kinase Sgk3 (Homo sapiens). As to conditions: at 1 µM.
In assay [8] the target is 5'-AMP-activated protein kinase catalytic subunit alpha-1 (Homo sapiens) (UniProt Q13131). The conditions noted are these: at 0.1 µM.
Assay [9] shares this target. As to conditions: at 1 µM.
Assay [10] concerns the target 5'-AMP-activated protein kinase catalytic subunit alpha-2 (Homo sapiens) (UniProt P54646). The conditions noted are these: at 0.1 µM.
Assay [11] has the same target. The conditions noted are these: at 1 µM.
In assay [12] the target is T4, NUAK family SNF1-like kinase 1 (Homo sapiens) (UniProt O60285).
T4 sequence (whole entry): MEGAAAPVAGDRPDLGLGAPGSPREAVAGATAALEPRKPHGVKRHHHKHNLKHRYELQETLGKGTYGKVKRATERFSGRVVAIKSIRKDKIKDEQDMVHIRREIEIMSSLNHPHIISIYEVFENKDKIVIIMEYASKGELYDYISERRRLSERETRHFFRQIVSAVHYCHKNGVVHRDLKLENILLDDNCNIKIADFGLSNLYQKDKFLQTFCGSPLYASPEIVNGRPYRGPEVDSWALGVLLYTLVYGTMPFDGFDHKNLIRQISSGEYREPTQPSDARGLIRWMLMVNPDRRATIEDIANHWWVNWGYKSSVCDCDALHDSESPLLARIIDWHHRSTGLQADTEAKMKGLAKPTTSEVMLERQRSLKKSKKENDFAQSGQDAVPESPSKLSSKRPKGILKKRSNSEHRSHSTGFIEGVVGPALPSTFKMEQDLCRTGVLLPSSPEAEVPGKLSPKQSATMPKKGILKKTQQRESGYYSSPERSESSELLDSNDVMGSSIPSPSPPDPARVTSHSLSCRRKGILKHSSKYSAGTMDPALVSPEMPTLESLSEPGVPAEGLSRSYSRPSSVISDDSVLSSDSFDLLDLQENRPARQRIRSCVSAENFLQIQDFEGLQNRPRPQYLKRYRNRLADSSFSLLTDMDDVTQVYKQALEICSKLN
The conditions noted are these: at 0.1 µM.

The target in assay [13] is T4, NUAK family SNF1-like kinase 1 (Homo sapiens). The conditions noted are these: at 1 µM.
Assay [14] has as its target T5, Serine/threonine-protein kinase BRSK1 (Homo sapiens) (UniProt Q8TDC3).
T5 sequence (whole entry): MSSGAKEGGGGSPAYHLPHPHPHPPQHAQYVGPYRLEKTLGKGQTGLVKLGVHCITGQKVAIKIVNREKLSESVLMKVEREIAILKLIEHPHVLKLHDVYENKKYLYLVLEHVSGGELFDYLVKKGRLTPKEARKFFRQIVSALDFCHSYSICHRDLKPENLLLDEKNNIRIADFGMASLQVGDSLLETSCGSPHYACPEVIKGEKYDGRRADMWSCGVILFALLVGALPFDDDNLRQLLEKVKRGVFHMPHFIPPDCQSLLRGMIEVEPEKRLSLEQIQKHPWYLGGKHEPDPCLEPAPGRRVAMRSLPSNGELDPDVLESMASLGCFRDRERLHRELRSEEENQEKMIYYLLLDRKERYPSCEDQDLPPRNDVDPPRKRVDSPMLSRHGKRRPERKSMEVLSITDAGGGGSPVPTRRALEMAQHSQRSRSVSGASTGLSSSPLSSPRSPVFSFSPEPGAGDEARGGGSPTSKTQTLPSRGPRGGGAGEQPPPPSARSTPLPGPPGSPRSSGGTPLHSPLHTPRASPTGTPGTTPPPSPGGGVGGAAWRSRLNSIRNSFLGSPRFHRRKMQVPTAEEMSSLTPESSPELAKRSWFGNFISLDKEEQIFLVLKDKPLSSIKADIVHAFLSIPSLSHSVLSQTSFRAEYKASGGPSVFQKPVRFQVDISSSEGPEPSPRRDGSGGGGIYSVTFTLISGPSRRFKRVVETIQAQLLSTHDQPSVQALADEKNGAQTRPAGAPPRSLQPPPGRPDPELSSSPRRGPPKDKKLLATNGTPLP
The conditions noted are these: at 0.1 µM.

The target of assay [15] is T5, Serine/threonine-protein kinase BRSK1 (Homo sapiens). As to conditions: at 1 µM.
Assay [16] deals with T6, Serine/threonine-protein kinase BRSK2 (Homo sapiens) (UniProt Q8IWQ3).
T6 sequence (whole entry): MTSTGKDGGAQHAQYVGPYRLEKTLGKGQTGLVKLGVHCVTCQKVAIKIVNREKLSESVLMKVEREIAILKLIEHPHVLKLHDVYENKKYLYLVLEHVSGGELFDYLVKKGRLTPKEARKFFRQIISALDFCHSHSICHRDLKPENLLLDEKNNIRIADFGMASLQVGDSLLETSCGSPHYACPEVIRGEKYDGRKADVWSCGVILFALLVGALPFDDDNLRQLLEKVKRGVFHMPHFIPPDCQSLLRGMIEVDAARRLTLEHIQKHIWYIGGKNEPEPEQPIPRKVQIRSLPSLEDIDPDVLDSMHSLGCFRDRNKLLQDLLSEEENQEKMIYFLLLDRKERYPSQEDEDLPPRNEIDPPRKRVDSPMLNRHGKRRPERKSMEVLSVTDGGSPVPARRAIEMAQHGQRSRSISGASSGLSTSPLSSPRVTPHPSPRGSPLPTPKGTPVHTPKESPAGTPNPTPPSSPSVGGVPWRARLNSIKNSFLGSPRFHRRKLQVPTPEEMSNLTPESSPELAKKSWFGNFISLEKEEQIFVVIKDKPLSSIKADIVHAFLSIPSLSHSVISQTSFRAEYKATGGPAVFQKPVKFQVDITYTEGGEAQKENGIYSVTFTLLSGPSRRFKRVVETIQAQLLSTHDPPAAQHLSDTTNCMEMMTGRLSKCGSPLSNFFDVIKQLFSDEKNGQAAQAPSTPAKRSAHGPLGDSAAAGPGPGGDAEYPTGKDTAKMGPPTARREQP
The conditions noted are these: at 0.1 µM.

For assay [17], the target named is T6, Serine/threonine-protein kinase BRSK2 (Homo sapiens). The conditions noted are these: at 1 µM.
Assay [18] has as its target Calcium/calmodulin-dependent protein kinase type 1D (Homo sapiens) (UniProt Q8IU85). The conditions noted are these: at 0.1 µM.
For assay [19] the target is unchanged. As to conditions: at 1 µM.
For assay [20], the target named is Calcium/calmodulin-dependent protein kinase type II subunit alpha (Homo sapiens) (UniProt Q9UQM7). As to conditions: at 0.1 µM.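 Further: reported values are averages (mean inhibition of CAMK2A).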

SMILES strings stand for the structures.

Sequence of Ribosomal protein S6 kinase alpha-6 (Homo sapiens) (Q9UK32 whole entry): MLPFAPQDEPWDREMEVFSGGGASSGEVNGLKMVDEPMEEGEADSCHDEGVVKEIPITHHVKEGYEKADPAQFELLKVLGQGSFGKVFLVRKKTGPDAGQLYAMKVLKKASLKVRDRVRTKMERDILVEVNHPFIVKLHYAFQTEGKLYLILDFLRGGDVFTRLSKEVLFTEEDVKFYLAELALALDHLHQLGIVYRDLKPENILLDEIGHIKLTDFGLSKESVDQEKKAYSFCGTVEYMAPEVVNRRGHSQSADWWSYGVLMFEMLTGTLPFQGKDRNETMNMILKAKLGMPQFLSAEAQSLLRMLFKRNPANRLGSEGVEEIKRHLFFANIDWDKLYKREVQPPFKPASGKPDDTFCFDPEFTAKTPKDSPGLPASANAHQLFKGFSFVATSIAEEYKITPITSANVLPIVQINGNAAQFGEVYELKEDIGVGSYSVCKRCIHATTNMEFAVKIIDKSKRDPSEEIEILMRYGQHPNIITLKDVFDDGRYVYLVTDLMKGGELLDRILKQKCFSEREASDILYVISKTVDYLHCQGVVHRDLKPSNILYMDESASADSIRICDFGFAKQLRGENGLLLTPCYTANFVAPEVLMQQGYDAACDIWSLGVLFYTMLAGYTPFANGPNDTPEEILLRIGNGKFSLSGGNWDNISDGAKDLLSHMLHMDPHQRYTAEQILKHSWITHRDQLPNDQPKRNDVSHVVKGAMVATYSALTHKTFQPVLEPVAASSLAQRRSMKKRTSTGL
Sequence of 5'-AMP-activated protein kinase catalytic subunit alpha-2 (Homo sapiens) (P54646 whole entry, looked up): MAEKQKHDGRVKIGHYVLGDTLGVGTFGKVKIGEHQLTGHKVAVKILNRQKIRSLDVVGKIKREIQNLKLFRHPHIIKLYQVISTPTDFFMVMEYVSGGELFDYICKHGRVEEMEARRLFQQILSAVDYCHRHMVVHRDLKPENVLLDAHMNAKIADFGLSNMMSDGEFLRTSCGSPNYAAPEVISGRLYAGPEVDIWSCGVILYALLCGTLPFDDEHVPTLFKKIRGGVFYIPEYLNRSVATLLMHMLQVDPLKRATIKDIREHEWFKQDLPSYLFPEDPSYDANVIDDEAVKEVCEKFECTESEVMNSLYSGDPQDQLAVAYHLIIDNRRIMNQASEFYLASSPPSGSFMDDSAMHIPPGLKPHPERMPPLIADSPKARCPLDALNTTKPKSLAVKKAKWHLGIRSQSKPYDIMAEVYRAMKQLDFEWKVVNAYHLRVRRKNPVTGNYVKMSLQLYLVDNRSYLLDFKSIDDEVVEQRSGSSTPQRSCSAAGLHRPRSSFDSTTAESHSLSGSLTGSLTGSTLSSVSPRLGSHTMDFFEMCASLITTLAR
Sequence of Calcium/calmodulin-dependent protein kinase type 1D (Homo sapiens) (Q8IU85 whole entry, looked up): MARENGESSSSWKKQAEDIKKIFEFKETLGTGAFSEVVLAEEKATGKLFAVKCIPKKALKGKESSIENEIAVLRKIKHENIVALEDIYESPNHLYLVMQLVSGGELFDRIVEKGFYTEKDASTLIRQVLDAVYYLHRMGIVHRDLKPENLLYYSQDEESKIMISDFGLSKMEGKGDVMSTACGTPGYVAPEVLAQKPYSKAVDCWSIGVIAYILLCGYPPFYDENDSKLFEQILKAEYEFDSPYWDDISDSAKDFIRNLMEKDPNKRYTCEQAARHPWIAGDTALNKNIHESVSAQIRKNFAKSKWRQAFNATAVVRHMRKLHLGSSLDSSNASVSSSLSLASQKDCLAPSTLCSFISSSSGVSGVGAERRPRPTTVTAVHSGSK
Sequence of Calcium/calmodulin-dependent protein kinase type II subunit alpha (Homo sapiens) (Q9UQM7 whole entry): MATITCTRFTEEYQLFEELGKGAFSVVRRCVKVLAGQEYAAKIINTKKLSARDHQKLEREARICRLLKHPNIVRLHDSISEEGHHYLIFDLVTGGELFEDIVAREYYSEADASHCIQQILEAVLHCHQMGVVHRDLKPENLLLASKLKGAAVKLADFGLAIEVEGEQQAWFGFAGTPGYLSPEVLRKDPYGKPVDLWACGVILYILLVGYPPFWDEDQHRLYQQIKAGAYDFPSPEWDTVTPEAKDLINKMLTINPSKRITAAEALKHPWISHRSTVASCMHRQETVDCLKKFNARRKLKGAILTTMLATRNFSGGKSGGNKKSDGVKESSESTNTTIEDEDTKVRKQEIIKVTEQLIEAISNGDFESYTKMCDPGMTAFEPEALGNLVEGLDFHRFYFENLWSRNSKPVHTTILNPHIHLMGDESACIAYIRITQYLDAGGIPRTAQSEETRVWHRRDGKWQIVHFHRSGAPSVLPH
Sequence of 5'-AMP-activated protein kinase catalytic subunit alpha-1 (Homo sapiens) (Q13131 whole entry, looked up): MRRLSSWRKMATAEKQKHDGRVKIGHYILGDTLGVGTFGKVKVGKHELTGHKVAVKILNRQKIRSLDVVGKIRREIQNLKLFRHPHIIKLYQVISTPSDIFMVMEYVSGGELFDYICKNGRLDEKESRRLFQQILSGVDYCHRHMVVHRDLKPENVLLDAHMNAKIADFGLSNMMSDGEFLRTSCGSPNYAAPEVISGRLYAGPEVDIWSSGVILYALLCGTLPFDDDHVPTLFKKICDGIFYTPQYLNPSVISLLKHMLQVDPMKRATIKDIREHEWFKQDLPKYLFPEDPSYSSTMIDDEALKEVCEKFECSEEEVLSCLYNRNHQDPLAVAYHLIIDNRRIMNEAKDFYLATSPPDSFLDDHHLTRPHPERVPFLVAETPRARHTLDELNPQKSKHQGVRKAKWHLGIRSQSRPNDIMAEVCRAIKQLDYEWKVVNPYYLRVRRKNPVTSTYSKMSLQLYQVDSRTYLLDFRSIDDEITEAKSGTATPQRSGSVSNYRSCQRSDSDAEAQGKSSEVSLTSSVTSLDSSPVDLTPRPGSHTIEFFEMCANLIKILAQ

For orientation: inhibition means the change of the read-out against control, counted positive when it falls. `CCN1CCC(CC(=O)Nc2n[nH]c3nc(-c4cccs4)c(Br)cc23)CC1`: the inhibition in assay [1] is 1.64%; in assay [2] it was -1.12%; in assay [3] it was -1.95%; in assay [4], -5.07%; in assay [5] it was -0.81%; in assay [6], -2.7%. Moreover, the inhibition was -2.06% in [7]; -0.96% in [8]; 4.08% in [9]; 3.33% in assay [10]; 5.99% in [11]; -2.53% in assay [12]. The inhibition in [13] is 9.14%; in assay [14], 3.39%; in assay [15], 21.7%; in assay [16] it was 2.29%; in assay [17], 18.5%; in [18], -0.45%. Besides, the inhibition in [19] is 1.72%; in assay [20], -4.08%.
In the case of `CC1=C(C(=O)Nc2ccc3[nH]ncc3c2)C(c2ccc(Cl)c(Cl)c2)CC(=O)N1` (stereo not given), the inhibition was 5.82% in assay [1]; 0.54% in [2]; 6.57% in [3]; 0.96% in assay [4]; 8.76% in assay [5]; 1.38% in assay [6]. The inhibition in assay [7] is 10.8%; in assay [8], 6.35%; in assay [9], 34.8%; in assay [10] it was 1.12%; in [11], 7.05%; in assay [12], -0.25%. Moreover, the inhibition in [13] is 14.9%; in assay [14] it was 1.14%; in assay [15], 10.1%; in assay [16], 1.61%; in assay [17], 15.5%; in [18], -0.31%. The values for the inhibition in assay [19] and in assay [20] were 1.37% and 1.87%, respectively.
For `COc1cc2ncn(-c3cc(O[C@@H](C)c4ccccc4Cl)c(C(N)=O)s3)c2cc1OC`, the inhibition was found to be 6.8% in assay [1]; 3.98% in assay [2]; 4.72% in [3]; 4.32% in assay [4]; 3.95% in assay [5]; 4.22% in [6]. The inhibition came to 7.31% in [7]; 3.57% in [8]; 10.6% in assay [9]; 1.04% in assay [10]; 5.06% in assay [11]; 3.52% in assay [12]. Also, the inhibition in assay [13] was 22.4%; in assay [14], 8.66%; in assay [15] it was 44%; in assay [16], 19.4%; in [17], 58.9%; in assay [18], 1.43%. Further, the values for the inhibition in [19] and in assay [20] were 1.53% and 1.15%, respectively.

The values above are taken from ChEMBL document CHEMBL1961873, “Compounds: GSK PKIS; Assays: Nanosyn kinase panel” (2012).
